Abeta rescue – A-beta toxicity reversal in yeast; yeast expressing A-beta42, growth rescue, OD600, 48 h; response scale: 0% DMSO, 100% iron-clioquinol control; 0.063% of 410,000 active; Potency, µM (doses to about 46.1 µM), most hits filed as activators; further: nearly all actives have a fitted effect of over 55% in size
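Growth rescue measured by 600 nm absorbance after 48 h yeast culture at 30 C with compound. Values normalized between DMSO and an equimolar ferric chloride plus clioquinol control.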
aSyn yeast inh – inhibitors of alpha-synuclein toxicity in yeast; Yeast expressing alpha-synuclein, growth rescue, BacTiter-Glo, 24 h; Potency, µM (highest dose often 46.1 µM), inactives show at the top dose growth rescue (activation), most hits filed as activators; 0.14% of 370,000 active; further: % of control where 0% means no effect; nearly all actives have a fitted effect of over 65% in size
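Readout is rescue of growth in alpha-synuclein-expressing yeast, so inhibitors of toxicity appear as activators. Growth after 24 hr at 30 deg C in galactose medium is quantified by luminescence.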
FUS suppressor – rescues growth of FUS-expressing yeast | AID 1347120 | Potency, µM (highest dose often 76.6 µM), hits mostly activators | S. cerevisiae FUS-expressing, growth rescue, OD600, 24 h | 0.24% of 390,000 active;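 further: plate controls were DMSO vehicle for no effect and reference control for full effect; nearly all actives have a fitted effect of over 55% in size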
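Yeast expressing FUS under galactose induction, OD 0.005 in 2% galactose medium; compounds in a dilution series, 24 h at 30C. Growth rescue by absorbance at 600 nm; CP55940 positive control, DMSO negative.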
TDP43 rescue – inhibitors of TDP-43 toxicity in yeast. TDP-43 expressing yeast growth rescue, BacTiter-Glo, 24 h. Potency, µM (doses to about 46.1 µM), for inactives: top-dose growth rescue (activation), most hits filed as activators. 1.8% of 410,000 active. AID 652104; further: % of control where 0% means no effect; nearly all actives have a fitted effect of over 50% in size
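Yeast cells expressing TDP-43 under galactose induction are exposed to compounds for 24 hr at 30 deg C. BacTiter-Glo luminescence measures growth, so protective compounds score as activators.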
* marks the source's active call; other numbers are inactive results; i = inactive; ? = inconclusive; nt = no result shown; ! = a repeat was not active; [ ] = another dose, or the depositor's remark. Most compounds without a hit are left out; they make up all but 2.1% or so of the library. The call rests on the fitted dose curve; in most records, active means well fitted curve in the direction sought with a large enough effect; inconclusive means small, poorly fitted or top-dose-only effect, or another doubt; inactive means no such curve, though single readings can be large; an effect the other way counts as inactive or inconclusive. Potency means the concentration at half of the fitted maximal effect.

SMILES	Abeta rescue	aSyn yeast inh	FUS suppressor	TDP43 rescue
CC(C)(C)c1ccc(OCCC(=O)OCC(=O)NC(=O)NC2CCCC2)cc1	i	9.3%	i	21.3%
C[S+](C)CC(=O)c1ccc2ccccc2c1	nt	1.0%	nt	nt
CCC1CN(C(=O)N2CCC(C(=O)N3CCN(c4cccc(C)c4C)CC3)CC2)c2ccccc2O1 (configuration not stated)	i	nt	?	-24.3%
COc1cccc(NC(=O)c2csc3c2CCCCC3)c1	i	nt	i	12.6µM*
CC(C)C[C@@H]1COc2cc(F)ccc2S(=O)(=O)N1C	nt	nt	i	nt
COc1ccccc1NC(=O)COC(=O)c1c(C)nn(-c2ccccc2)c1C	i	-2.0%	i	17.8µM*
COc1cc2c(cc1NC(=O)CSc1nnc(COc3ccccc3)n1Cc1ccco1)oc1ccccc12	nt	nt	i	nt
Cc1cccc(OCCn2c(-c3ccco3)nc3ccccc32)c1	i	-7.6%	i	11.2µM*
CCOC(=O)CC[C@H]1CC[C@]2(CCCN(C(=O)c3ccccc3)C2)O1	nt	nt	i	nt
COc1ccc(N2C(=O)N3[C@H](c4ccc(Cl)cc4)[C@@H]4C(=O)N(C5CCCCC5)C(=O)[C@@H]4[C@]3(C)C2=O)cc1	i	-1.3%	28.2µM*	10.5%
O=C(c1cc(-c2ccccc2Cl)on1)N1CCN(C(=O)c2ccco2)CC1	i	-7.1%	i	?
CC(C)OCCCNC(=O)CN1C(=O)COc2ccc(S(=O)(=O)N3CCOCC3)cc21	i	nt	i	-3.7%
CC(=O)NC(Cc1c(F)c(F)c(F)c(F)c1F)C(=O)NCC(N)C(=O)c1ccccc1 (configuration not stated)	nt	-2.1%	nt	nt
Clc1cccc(N2CCN(c3ncnc4c3nc3n4CCCC3)CC2)c1	i	nt	i	15.8µM*
COc1ccc(C(=O)O/N=C(\N)c2ccccc2)cc1	i	-68.5%	i	?
C/C(=N\NC(=O)c1ccc(Cl)c(Cl)c1)c1ccccn1	i	3.98µM*	i	7.08µM*
COc1cccc(CN[C@@H]2CC[C@@]34CCCN3C(=O)CCC[C@H]4C2)c1	nt	nt	i	nt
CC(=O)N1N=C(c2cccc(Cl)c2)OC1c1cccc([N+](=O)[O-])c1 (configuration not stated)	i	2.9%	i	15.8µM*
Oc1ccccc1C=NNC(=S)Nc1ccc(F)cc1	i	22.4µM*	i	?
COc1ccc(C(=O)CCC(=O)O)cc1	i	1.6%	i	13.6%
Cc1csc(NC(=O)c2cccn2C)n1	i	0.0%	i	6.5%
Clc1ccccc1-c1nc2ccccc2c2nncn12	i	-3.5%	i	39.8µM*
O=C1CC(c2ccccc2)=Nc2ccccc2N1Cc1ccccc1	i	9.6%	i	12.6µM*
CCc1ccc(NC(=O)c2cnn(-c3ccccc3)c2-n2cccc2)cc1	i	nt	i	-6.3%[9.22 µM]
Cc1cc(NCc2ccccc2)nc(-c2ccccc2O)n1	i	-11.6%	i	11.2µM*
OC1(C(F)(F)F)CC(c2ccc3ccccc3c2)=NO1 (configuration not stated)	i	-10.2%	i	3.16µM*
Clc1ccc(-c2noc(CSc3nnc(-c4ccncc4)n3-c3ccccc3)n2)cc1	i	10.2%	?	-0.9%
Cc1cc(NS(=O)(=O)c2ccc(Br)s2)no1	i	-1.1%	i	10.1%
